Compound activity deposited in PubChem BioAssay by National Center for Advancing Translational Sciences (NCATS).
This is a sample that favours compounds with a hit; in the whole collection about 0.85% have one here.
GRP78 ERSR act = ER stress response induction in glioma; 420,000 compounds, 0.02% hits; U87-MG GRP78 promoter luciferase reporter, 16 h; Potency, µM, for inactives: at the top dose activation, actives largely listed as activators; note: potency is the fitted concentration of half-maximal effect; series mostly up to about 76 µM; % of control where 0% means no effect; nearly all actives have a fitted effect of over 35% in size
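Stably transfected U87-MG human glioma cells carrying a GRP78-based luminescent sensor were seeded at 1000 cells/well, pin-dosed with compounds and incubated 16 h. Luciferase reagent was then added, and end-point luminescence was read after 10 min at room temperature.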
Mm-Cpn inhibitor = inhibitors of Methanococcus maripaludis chaperonin TRiC (MmCpn). 330,000 compounds, 0.031% hits. purified Mm-Cpn ATPase, ADP Transcreener TR-FRET. Potency, µM (highest dose often 76.9 µM), for the others: top-dose activity, negative = inhibition, most hits filed as inhibitors; note: potency is the fitted concentration of half-maximal effect; % is set by controls: 0 for no effect and ±100 for the full control effect; nearly all actives have a fitted effect of over 80% in size
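TR-FRET (320 nm excitation; 590 and 665 nm emission) reports ADP made from 10 uM ATP by 25 nM enzyme; compounds were preincubated 10 min, reaction run 30 min, both at 37°C.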
Akt phos inh = Akt phosphorylation inhibition. 360,000 compounds, 0.32% hits. activity change, % for hits at 50 µM. AID 651550. Neuro2A IGF-stimulated pAkt S473 HTRF, 20 min; stronger effect = lower value; in the data active = activity change below about -80%; inconclusive = mostly about -51% to -80%; note: % is set by controls: 0 for no effect and ±100 for the full control effect
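Single-point screen (50 µM final compound) in Neuro2A cells stimulated 20 min with 6 nM IGF at 37 deg C. After lysis, Ser473-phosphorylated Akt read by HTRF (ex 330 nm, em 615/665 nm) as the 665/615 ratio.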
IDH1 R132H inh = blocks human mutant IDH1 R132H enzyme; O75874; IDH1-R132H enzyme, NADPH consumption, diaphorase/resazurin fluorescence; Potency, µM (highest dose often 76.6 µM), without a hit: at the highest dose activity change, negative = inhibition, actives largely listed as inhibitors; 390,000 compounds, 0.093% hits; AID 602179; note: potency is the fitted concentration of half-maximal effect; % is set by controls: 0 for no effect and ±100 for the full control effect; nearly all actives have a fitted effect of over 65% in size
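IDH1-R132H (0.5 ug/mL) preincubated 30 min with compound, then NADPH (0.016 mM) and alpha-KG (2 mM) added; 80 min at RT, pH 7.5. Remaining NADPH coupled via diaphorase/resazurin to fluorescence (540/590 nm); concentration-response curves normalized to no-enzyme control.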
GLS inhibitor = blocks human kidney-isoform glutaminase activity; O94925; GLS enzymatic activity, qHTS titration; Potency, µM (titrated, usually from 45.5 µM), for the others: at the top dose activity change, negative = inhibition, hits mostly inhibitors; 410,000 compounds, 0.21% hits; note: potency is the fitted concentration of half-maximal effect; % is set by controls: 0 for no effect and ±100 for the full control effect
Target sequence (O94925 whole entry, looked up, canonical isoform): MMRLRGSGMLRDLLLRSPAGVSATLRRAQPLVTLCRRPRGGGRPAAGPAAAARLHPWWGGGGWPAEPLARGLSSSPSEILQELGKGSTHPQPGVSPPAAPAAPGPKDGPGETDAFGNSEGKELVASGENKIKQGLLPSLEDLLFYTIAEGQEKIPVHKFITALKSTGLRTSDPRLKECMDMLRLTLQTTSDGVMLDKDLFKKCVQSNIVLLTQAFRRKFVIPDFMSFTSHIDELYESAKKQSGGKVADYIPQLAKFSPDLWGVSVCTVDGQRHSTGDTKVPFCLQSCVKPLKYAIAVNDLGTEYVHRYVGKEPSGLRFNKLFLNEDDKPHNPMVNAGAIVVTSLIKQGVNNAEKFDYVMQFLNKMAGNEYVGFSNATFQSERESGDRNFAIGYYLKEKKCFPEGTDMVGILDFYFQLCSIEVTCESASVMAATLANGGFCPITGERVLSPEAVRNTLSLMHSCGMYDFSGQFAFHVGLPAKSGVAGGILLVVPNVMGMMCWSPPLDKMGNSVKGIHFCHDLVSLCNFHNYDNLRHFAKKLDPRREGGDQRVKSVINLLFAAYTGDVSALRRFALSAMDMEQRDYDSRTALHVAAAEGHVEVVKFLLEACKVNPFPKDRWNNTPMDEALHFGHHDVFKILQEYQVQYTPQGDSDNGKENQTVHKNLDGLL
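hKGA in 45 mM KH2PO4 (pH 8.2), 0.02% Tween-20 with compound, then 1mM L-Glutamine (stock as added) plus glutamate oxidase/HRP/Amplex red coupling mix. Fluorescence read initially and after 30 min at RT; signal change reflects glutamate formation.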
CCT modulator = cytosolic chaperonin activity modulation; purified chaperonin ATPase assay, HTRF ADP detection, 30 min; activity change, % (no concentration beside the values), hits read low; 360,000 compounds, 0.3% hits; AID 651819; in the data active = activity change below about -30%; note: % is set by controls: 0 for no effect and ±100 for the full control effect
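We incubate TRiC, 40 or 20 nM final, with library compounds at 76 uM and 10 uM ATP for 30 min at 37 °C. ADP formed is detected with Transcreener HTRF reagents after 30 min at room temperature.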
An asterisk follows results filed as active; i = inactive; ? = inconclusive; . = no result given; [ ] = remark or other dose. Unless noted, calls come from the whole dose curve; as a rule, active = well fitted curve in the direction sought with a large enough effect; inconclusive = small, poorly fitted or top-dose-only effect, or another doubt; inactive = no such curve, though single readings can be large; an effect the other way counts as inactive or inconclusive.

SMILES | GRP78 ERSR act | Mm-Cpn inhibitor | Akt phos inh | IDH1 R132H inh | GLS inhibitor | CCT modulator
COc1cc(/C=N/NC(=O)Cn2cnc3ccccc3c2=O)ccc1O | -4% | 0% | i | 0% | 20µM* | -3
COC(=O)c1ccc(NC(=O)C2CC(=O)N(c3cc(C)ccc3C)C2)cc1 (configuration not stated) | -2% | -1% | -105%* | 3% | 7% | -2
Cc1c(C(=O)N(C)Cc2nccs2)sc2ncnc(NCC3CCCO3)c12 (configuration not stated) | -5% | . | . | . | . | .
CCOC(=O)N1CCN(C(=O)CCS(=O)(=O)c2ccc3c(c2)CC(C)N3C(=O)CC)CC1 (configuration not stated) | -3% | 0% | . | 8% | -2% | -77*
CN(C(=O)c1ccc2c(=O)n3c(nc2c1)CCCCC3)c1ccccc1F | 2% | 1% | i | 0% | 5% | 1
COC(=O)c1ccccc1NC(=O)CN1CCC(NC(=O)c2ccc(C)cc2)CC1 | 1% | -6% | i | 0% | 2% | -1
N#Cc1ccccc1-c1csc(N2CCC(C(N)=O)CC2)n1 | . | -3% | . | . | . | .
O=c1[nH]c(/C=C2\C=Nc3ccccc32)c(O)n1Cc1ccccc1F | 1% | -1% | i | 2% | 7.9µM* | -1
Cc1cc(N2CCOCC2)nc(SCc2ccc(Cl)cc2Cl)n1 | -3% | -3% | -110%* | -2% | 4% | -1
CCOc1ccc(NC(=O)CCC(=O)NNC(=O)COc2ccc(C)cc2Br)cc1 | -1% | 1% | i | 7% | 4% | -36*
Cc1ccc(S(=O)(=O)Nc2nc(CN3CCOCC3)nc3sc(C(=O)O)c(C)c23)cc1 | -3% | . | i | 4% | 18µM* | 0
COc1cccc(-c2cnc(-c3ccncc3)nc2C2CCN(C(=O)Cc3csc(C)n3)CC2)c1 | -3% | . | . | . | . | .
COC(=O)c1cccc(NC(=O)Cc2nc(-c3ccccc3)sc2-c2ccc(C)cc2)c1 | -2% | 50µM* | i | 3% | 4% | 1
COc1cccc(NC(=O)Cc2nc(-c3ccccc3)sc2-c2ccc(C)cc2)c1 | 1% | 40µM* | i | 4% | -4% | 2
COc1ccccc1NS(=O)(=O)c1ccc(-c2cnc(C3CC3)o2)cc1 | -6% | 1% | . | 7% | 22% | -77*
COc1ccc(CN2CCCC(n3cc(C(=O)N4CCCCC4)nn3)C2)cc1OC (configuration not stated) | -3% | . | . | . | . | .
CC(C)OC(=O)Nc1ccc(Oc2c(F)c(F)c(F)c(F)c2F)cc1 | -5% | -1% | i | -1% | 4% | -76*
COc1cc(/C=C/C(=O)c2ccc3c(c2)OCO3)cc(OC)c1OC | 28µM* | -5% | i | -10% | -2% | -2
Cc1csc(C(C)N(C)C(=O)c2cc(NC(=O)C3CCC3)c3c(c2)nc(-c2ccncc2)n3C)n1 (configuration not stated) | -7% | . | . | . | . | .
COCC1CCCN(Cc2ccc3c(c2)CN(C(=O)c2cc(-c4ccccc4)n[nH]2)CCO3)C1 (configuration not stated) | -1% | . | . | . | . | .
Cc1cnc(Nc2nc3ccccc3o2)nc1C(=O)Nc1cccc(C(F)(F)F)c1 | ? | -1% | -95%* | -10% | 21% | -1
CC(NC(=O)c1cc(F)ccc1F)c1nnc2n1CCN(Cc1ccco1)CC2 (configuration not stated) | -7% | . | . | . | . | .
Cc1ccc(C(=O)CSc2nc3ccccc3c(=O)n2-c2ccccc2)s1 | 0% | -1% | -100%* | 0% | -4% | 0
CC1CN(CCC(=O)NCc2ccc3ncccc3c2)Cc2cc(Cl)ccc2O1 (configuration not stated) | -6% | . | . | . | . | .
Cc1cc(CNC(=O)c2cnn(-c3nccc(-c4ccc5c(c4)OCO5)n3)c2C2CC2)on1 | -2% | . | . | . | . | .
SMILES | GRP78 ERSR act | Mm-Cpn inhibitor | Akt phos inh | IDH1 R132H inh | GLS inhibitor | CCT modulator
COc1ccc(OC)c(CN2CCOc3ccc(CN4CCC(O)(c5cccnc5)CC4)cc3C2)c1 | -3% | . | . | . | . | .
Cc1cc2nc3s/c(=C/c4ccc(-c5ccccc5C(=O)O)o4)c(=O)n3c2cc1C | 2% | 3% | i | 4% | ? | -2
O=c1c2cc(-c3ccccc3)sc2ncn1/N=C/c1ccco1 | 2% | 0% | -106%* | 1% | 8% | -4
Cc1cccc2c1-c1sc(C(=O)Nc3cccnc3)cc1CO2 | ? | -1% | i | -11% | -3% | 1
Cc1cc(C)c(S(=O)(=O)c2cccc(Cl)c2)c(Cl)n1 | -3% | 3% | i | 5% | 0% | -2
N#CC1=C(N)OC2=C(C(=O)CCC2)C1C1C=CCCC1 (configuration not stated) | -4% | 1% | -110%* | 0% | 18% | -3
COCC(=O)Nc1cc(C(=O)N2CCc3sccc3C2)c2c(c1)nc(-c1ccncc1)n2C | -2% | . | . | . | . | .
Cn1c(NCc2cccnc2)nc2c1c(=O)n(Cc1ccccc1F)c(=O)n2C | -1% | 2% | i | 0% | ? | -5
O=C(CN1c2ccccc2Sc2ccccc21)NNC(=S)Nc1ccc(Cl)cc1Cl | 3% | 0% | i | -10% | 11% | 0
COc1cccc(COC(=O)c2ccc(S(=O)(=O)N3CCC(C)CC3)cc2)c1OC | -2% | 1% | i | -3% | -2% | -61*
CCCn1c(NC(=O)c2ccc(Br)cc2)nc2ccccc21 | 8% | 0% | -87%* | 6% | -2% | -1
Cc1cccc(NC(=O)c2cc(C)nc3ccccc23)c1 | -5% | 3% | i | 3% | 12% | -39*
COc1ccccc1C1CN(CCNC(=O)c2ccccc2Cl)Cc2ccccc2O1 (configuration not stated) | -3% | . | . | . | . | .
Cc1ccc(C(=O)Nc2cccc(-c3nc(CNC(=O)c4cccc(C)c4C)c(C)o3)c2)s1 | -6% | . | . | . | . | .
Cc1cccc(CSC2=CS(=O)(=O)c3ccccc3N2)c1 | -10% | 2% | i | -2% | -1% | 1
Cc1ccc(-c2nc3ccccc3s2)cc1S(=O)(=O)N1CCOCC1 | -1% | -4% | -90%* | 4% | 1% | 1
COc1ccc(N(CC(=O)Nc2cc(Cl)ccc2C)S(=O)(=O)c2c(C)n[nH]c2C)cc1 | -4% | -5% | . | 4% | -1% | -59*
COc1cccc(CN2C(=O)NC(C)(C3CCN(Cc4ccc(C)o4)CC3)C2=O)c1OC (configuration not stated) | -4% | . | . | . | . | .
CC(C)C(O)(C(=O)NNc1ccccc1)C(C)C | -3% | 0% | i | 4% | 13µM* | -3
